Shown are actives, neighbours in structure and some others; about 7.6% of the full set was active somewhere.
M1 antag: M1 muscarinic receptor (rat) antagonism | P08482 | CHO-M1 cells, Fluo-4 calcium, ACh EC80 antagonist mode; stronger effect = lower value | B-score at 10 µM | 3.4% of 64,000 active | AID 628;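 active = calcium fluorescence response, raw or row-and-column corrected B-score, differing from the plate sample mean either way at a set confidence level, mostly lower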
M1 agonist: activates the M1 muscarinic receptor; CHO-M1 cells, Fluo-4 calcium fluorescence, agonist mode; stronger effect = higher value; B-score at 10 µM; 3% of 64,000 active; AID 626;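 active = fluorescence rise, raw or as B-score row- and column-corrected plate score, outside the 99.7% band of its plate's samples, either direction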
PLAP activator: activates human placental alkaline phosphatase | AID 696 | P05187 | activation fold at 20 µM | purified PLAP enzyme, luminescent substrate read-out; stronger effect = higher value | 1.2% of 96,000 active; in the data active = activation fold above about 2
Cav32 inh: human Cav3.2 channel inhibition, primary screen; 4% of 100,000 active; B-score at 10 µM; Cav3.2-expressing cells, Fluo-4 calcium fluorescence FDSS; stronger effect = lower value; O95180;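 active = single-dose well whose peak fluorescence ratio is a statistical outlier from its plate by either plate-standardised score or position-corrected B-score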
Hits are given with their value; i = inactive; nt = no result shown.

SMILES	M1 antag	M1 agonist	PLAP activator	Cav32 inh
Brc1ccccc1OCCCCCN1CCCC1	nt	nt	i	i
COc1ccc(-c2nc3c(c(=O)n(C)c(=O)n3C)n2CC2CC(c3ccccc3)=NO2)cc1OC (centres undefined)	i	4.7	nt	3.4
CCN(CC)C(=S)Sc1c(-c2ccccc2)c2cc(Cl)ccc2[nH]c1=O	nt	nt	i	i
COc1ccc(N(CC(=O)Nc2ccc(S(=O)(=O)N3CCOCC3)cc2)S(=O)(=O)c2ccccc2)cc1	nt	nt	i	i
CCN(CC)c1nc(OCCNC(=O)Nc2ccccc2)nc(N(CC)CC)n1	nt	nt	2.1	-10
c1ccc2nc3ccccc3nc2c1	nt	nt	nt	-4.4
COc1ccccc1CNC(=O)COC(=O)c1n[nH]c2ccccc12	nt	nt	2.3	i
CCCN(CCC)C(=O)C1CCN(c2cc(C)nc3c(-c4ccc(OC)c(OC)c4)c(C)nn23)CC1	i	i	i	i
CCOC(=O)c1c(C)[nH]c(C(=O)C(C)Sc2ccc(Cl)cc2)c1C (centres undefined)	nt	nt	i	-5.8
Cc1ccccc1CSCCNC(=O)CN(c1ccc2c(c1)OCO2)S(C)(=O)=O	i	i	i	-4.25
Cc1noc(C)c1CSc1nc2sc(C)c(C)c2c(=O)n1C1CCCC1	i	i	i	-5.8
C/C(=N/NS(=O)(=O)c1ccc(Cl)cc1)c1cccc(NC(=O)c2ccc(Cl)cc2Cl)c1	nt	nt	i	nt
C/C(N)=C(/C#N)C(=O)COC(=O)c1ccncc1	i	i	2.3	i
Cc1ccc(-n2ncc3c(NCCCOC(C)C)ncnc32)c(C)c1	i	i	nt	i
CC1Cc2cc(C3(O)C(=O)c4ccccc4C3=O)ccc2N1 (centres undefined)	i	i	i	i
COc1ccccc1-c1nc2s/c(=C\c3cccs3)c(=O)n2n1	i	i	i	i
C=CCn1c(SCc2c(C)noc2C)nc2sc3c(c2c1=O)CCCC3	nt	nt	i	-3.8
C[C@H](NC(=O)Nc1ccc2c(c1)OCCO2)C(=O)O	i	i	i	i
COc1ccc(CCN2C(=O)c3[nH]nc(-c4ccccc4O)c3C2c2cccc(Cl)c2)cc1 (centres undefined)	nt	nt	i	i
CC(C)Oc1ccc(CNC(=O)CC(c2ccccc2)c2cc(Cl)ccc2O)cc1 (centres undefined)	nt	nt	i	-3.5
Cc1ccc(SCCNC(=S)Nc2ccc(C)c(C)c2)cc1	nt	nt	i	-4.4
Nc1nc2ccccc2nc1N	i	i	i	i
Cc1c(NC(=O)OCCNC(=O)COc2c(Cl)cccc2Cl)sc(=S)n1C	nt	nt	i	i
Cc1onc(-c2ccccc2Cl)c1C(=O)NCc1ccc2c(c1)cc(C)n2C	i	i	nt	-6
N#CC1=C(N)NC(SCc2ccc(Cl)cc2)=C(C#N)C12CCCCC2	i	i	i	-4.1
SMILES	M1 antag	M1 agonist	PLAP activator	Cav32 inh
COc1ccc(OC)c(NC(=O)CN(c2ccc(C(C)C)cc2)S(=O)(=O)c2c(C)noc2C)c1	i	i	i	-4.5
CCc1c(C#N)c(SCc2c(C)noc2C)nc2c1C(=O)CC(C)(C)C2	i	i	nt	nt
O=C(NCC1CCCO1)C(c1cccs1)N(Cc1cccs1)C(=O)Cn1nnc(-c2cccs2)n1 (centres undefined)	nt	nt	nt	-7.1
O=C(CNC(=O)/C(=C\c1ccccc1)NC(=O)c1ccc(Br)cc1)OCc1ccccc1	nt	nt	i	-6.6
OCc1nc2ccccc2n1C/C=C/c1ccccc1	i	i	2	i
COc1cccc(/C=N\NC(=O)C2C(=O)NCC2c2ccccc2)c1O (centres undefined)	nt	nt	2.5	i
O=C(NCc1nnc(SCC(=O)N2CCC(Cc3ccccc3)CC2)o1)c1ccccc1F	i	i	i	i
O=C(CSc1ncn[nH]1)Nc1ccc(Cl)c(Cl)c1	i	i	i	i
C[N+]1(C)CCCC(OC(=O)C(O)(c2ccccc2)c2ccccc2)C1 (centres undefined)	nt	nt	nt	-4.5
Oc1c(Cl)cc(Cl)cc1C=Nc1ccc(Br)cc1	nt	nt	i	-7.6
O=C(c1ccc(Br)s1)N1CCN(C/C=C/c2ccccc2)CC1	nt	nt	2	i
CCOC(=O)NC1(C(F)(F)F)C(=O)N(Cc2ccccc2)C2=C1C(=O)CC(C)(C)C2 (centres undefined)	nt	nt	i	i
CCOC(=O)c1cccc(NC(=O)CS(=O)(=O)Cc2nc(-c3cccc(OC)c3)oc2C)c1	i	i	i	-5.2
COC(=O)c1[nH]c2ccc(C)cc2c1NS(=O)(=O)c1ccc(F)c(C)c1	i	i	i	nt
O=C(CSc1n[nH]c(-c2ccc(S(=O)(=O)N3CCCCC3)cc2)n1)Nc1nccs1	i	i	i	i
CN1C(=O)c2ccc(N3CCCC3)cc2C1=O	i	13	i	i
c1ccc2c(c1)ncn2-c1ncnc2sc3c(c12)CCCC3	nt	nt	i	i
CCOc1ccc(S(=O)(=O)Nc2cccc(Cl)c2)cc1	i	i	nt	-3.7
CCn1c(CCC(=O)Nc2cc(F)ccc2C)nc2cc(S(=O)(=O)N(C)C)ccc21	i	i	i	i
Cc1ccc(Cl)cc1N1CCN(Cc2nnnn2C2CCCCC2)CC1	i	i	i	-5.22
CCOC(=O)C(NS(=O)(=O)c1ccccc1)(C(F)(F)F)P(=O)(OCC(C)C)OCC(C)C (centres undefined)	nt	nt	i	i
CCN(CC(=O)N1CCCCCC1)S(=O)(=O)c1ccc(Cl)cc1	i	i	i	i
Cc1cccc(C)c1NC(=O)CS(=O)CC(=O)NC1CCN(Cc2ccccc2)CC1 (centres undefined)	i	i	i	i
C/C(N)=C(/C#N)C(=O)COC(=O)c1ccc(C)c(S(=O)(=O)N2CCCCC2)c1	nt	nt	i	i
COc1ccc(-c2nnc(SC(C)C(=O)Nc3ccc4c(c3)OCCO4)o2)cc1 (centres undefined)	i	i	2.1	i
SMILES	M1 antag	M1 agonist	PLAP activator	Cav32 inh
COc1ccc(-c2nc(-c3ccccc3)c(-c3cccs3)[nH]2)cc1OC	nt	nt	2	i
CCOc1ccc(/C(O)=C2/C(=O)C(=O)N(c3nc(C)c(C)s3)C2c2ccco2)cc1 (centres undefined)	i	i	i	-5.7
CSc1nc(C)cc(C)c1S(=O)(=O)c1ccccc1C	nt	nt	i	-6.53
c1ccc(CCSc2nccn2-c2ccccc2)cc1	nt	nt	i	i
Cc1cccc(CSCCNC(=O)CSCc2ccc([N+](=O)[O-])cc2)c1	nt	nt	i	-3.2
Cc1cc2c(cc(C(=O)N3CCC(C(=O)NC4CCCC4)CC3)n2Cc2c(F)cccc2Cl)o1	i	6.2	nt	i
CCOC(=O)c1c(C)n(C)c2ccc(OCC(O)CN(CC)CC)cc12 (centres undefined)	i	i	i	i
Cc1nn(-c2ccccc2)c(Cl)c1C(=O)Nc1nnc(C2CCCC2)s1	i	i	i	-5
CSc1ccc(CN2CCC(O)CC2)cc1	i	i	nt	nt
CON1C(=O)C(=O)N(OC)C(C)(C)C1C (centres undefined)	nt	nt	i	i
COCc1nc2ccccc2n1CCCOc1ccccc1	i	i	i	i
Cn1c(=S)[nH]c2ccccc21	nt	nt	i	i
Cc1coc2c(C)c3oc(=O)c4c(c3cc12)CCC4	i	i	nt	nt
O=[N+]([O-])c1ccc(NCCNS(=O)(=O)c2ccccc2)c(C(F)(F)F)c1	nt	nt	i	-4.9
COc1ccc(/C=C2\CCc3ccccc3C2=O)cc1Cn1nc(C)cc1C	nt	nt	i	-4.3
O=C(N/N=C\c1ccc(COc2ccc([N+](=O)[O-])cc2)o1)c1cccc(Cl)c1	nt	nt	i	-7.56
CCN(CC)c1ccc(C2N(C(=O)N3CCOCC3)CCN2S(=O)(=O)c2ccc(C)cc2)cc1 (centres undefined)	nt	nt	i	-4.1

Bioassay records from PubChem.
